# Screening data (PubChem BioAssay)
# Apoferritin bind – binds horse apoferritin like a general anesthetic; Potency, µM (titrated, usually from 77.5 µM), for the others: top-dose activity change, negative = displacement, usual class: inhibitors; 350,000 tested, 0.074% active; apoferritin/1-aminoanthracene competitive binding, fluorescence; also: potency is read from the fitted curve at half-maximal effect; % is scaled to controls: 0 for no effect and ±100 for the full control effect; nearly all actives have a fitted effect of over 20% in size
#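 Steps: apoferritin (10 uM) was premixed with half-saturated 1-AMA in PBS, compounds were pin-transferred, plates stood 10 min at room temperature, fluorescence was read at 380/535 nm, and curves were fitted with a Hill equation.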
# GRP78 ERSR act – inducers of ER stress response in human glioma cells; U87-MG GRP78 promoter luciferase reporter, 16 h; Potency, µM, for inactives: at the top dose activation, actives largely listed as activators; 420,000 tested, 0.02% active; AID 602332; also: potency is read from the fitted curve at half-maximal effect; series mostly up to about 76 µM; % of control where 0% means no effect; nearly all actives have a fitted effect of over 35% in size
#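 Stably transfected U87-MG glioma cells carrying a GRP78-based luciferase sensor; 16 h compound incubation. Luminescence end-point read 10 min after Bright-Glo addition at room temperature.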
# mIDH1 inhibitor – blocks human mutant IDH1 R132H enzyme | IDH1-R132H enzyme, NADPH consumption, diaphorase/resazurin fluorescence | O75874 | 390,000 tested, 0.093% active | Potency, µM (doses to about 76.6 µM), without a hit: at the highest dose activity change, negative = inhibition, hits mostly inhibitors; also: potency is read from the fitted curve at half-maximal effect; % is scaled to controls: 0 for no effect and ±100 for the full control effect; nearly all actives have a fitted effect of over 65% in size
#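 IDH1-R132H (0.5 ug/mL) preincubated 30 min with compound, then NADPH (0.016 mM) and alpha-KG (2 mM) added; 80 min at RT, pH 7.5. Remaining NADPH coupled via diaphorase/resazurin to fluorescence (540/590 nm); concentration-response curves normalized to no-enzyme control.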
# 12-LOX inh – inhibitors of human 12S-lipoxygenase ALOX12 | Potency, µM (doses to about 108 µM), without a hit: at the highest dose activity change, negative = inhibition, actives largely listed as inhibitors | AID 1671190 | 580,000 tested, 1.1% active | P18054 | purified 12hLO, xylenol orange hydroperoxide absorbance; also: potency is read from the fitted curve at half-maximal effect; % is scaled to controls: 0 for no effect and ±100 for the full control effect
#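 Hydroperoxide product was detected by ferrous iron/xylenol orange as the 573 to 405 nm absorbance ratio. Arachidonic acid at 40 uM (final) was turned over for 30 min at room temperature by 150 nM human 12hLO, pH 7.0 Hepes buffer, after 15 min compound preincubation.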
# rTrxR1 inhibitor – rat TrxR1 inhibition. recombinant rTrxR1, NADPH fluorescence consumption, selenite substrate. Potency, µM (top dose mostly 114 µM), for the others: top-dose activity change, negative = inhibition, most hits filed as inhibitors. 390,000 tested, 1% active; also: potency is read from the fitted curve at half-maximal effect; % is scaled to controls: 0 for no effect and ±100 for the full control effect; nearly all actives have a fitted effect of over 65% in size
# Target sequence (O89049 whole entry, looked up): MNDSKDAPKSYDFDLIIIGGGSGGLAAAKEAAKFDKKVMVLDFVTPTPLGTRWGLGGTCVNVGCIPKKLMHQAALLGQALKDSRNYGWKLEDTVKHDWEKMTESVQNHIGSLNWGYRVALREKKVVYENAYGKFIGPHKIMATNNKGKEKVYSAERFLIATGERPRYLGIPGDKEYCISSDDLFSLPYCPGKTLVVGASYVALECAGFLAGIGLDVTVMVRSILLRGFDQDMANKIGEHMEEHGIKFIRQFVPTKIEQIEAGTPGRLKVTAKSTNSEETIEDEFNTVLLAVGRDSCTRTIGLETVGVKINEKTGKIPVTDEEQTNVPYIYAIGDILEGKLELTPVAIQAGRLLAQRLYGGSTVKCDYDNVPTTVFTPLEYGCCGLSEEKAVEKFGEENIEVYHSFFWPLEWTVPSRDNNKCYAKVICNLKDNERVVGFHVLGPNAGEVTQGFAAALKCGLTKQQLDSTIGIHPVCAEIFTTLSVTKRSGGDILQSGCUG
#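 Rat TrxR1 (90 nM in the dispensed reagent) was pre-reduced with 400 uM NADPH for 5 min at room temperature, then incubated with compound for 15 min. After 400 uM selenite was added, NADPH fluorescence (Ex 340/Em 450 nm) was followed for 8 min.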
# TrxR1 substrate – substrates of rat thioredoxin reductase 1; O89049; purified TrxR1 substrate turnover, NADPH consumption readout; Potency, µM (titrated, usually from 114 µM), for the others: at the highest dose activity change, negative = substrate turnover; 390,000 tested, 0.01% active; also: potency is read from the fitted curve at half-maximal effect; % is scaled to controls: 0 for no effect and ±100 for the full control effect; nearly all actives have a fitted effect of over 50% in size
#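 Rat TrxR1, dispensed at 90 nM, was prereduced with 400 uM NADPH (final) for 5 min at ~22 deg C, then incubated with compound 15 min before 400 uM selenite. A first-read NADPH fluorescence drop versus no-compound background flagged substrates.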
# Resorufin autofl – interferes with resorufin fluorescence in IDH1 counter-screen. shares compounds with mIDH1 inhibitor. Resorufin detection reagent fluorescence interference, cell-free. inhibition of signal, % at 51.2 µM. 750 tested, under 10 active. AID 623980;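 also: 0% = wells with normal resorufin and full inhibition = wells lacking resorufin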
# IDH1 WT – wild-type IDH1 (human) inhibition counterscreen; shares compounds with mIDH1 inhibitor; WT IDH1 enzyme, NADPH diaphorase/resazurin fluorescence; Potency, µM (series often up to 115 µM), for inactives: at the highest dose activity change, negative = inhibition, hits mostly inhibitors; 750 tested, 9% active; AID 623995;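 also: potency is read from the fitted curve at half-maximal effect; 0% = full WT IDH1 enzyme control and full inhibition = no enzyme wells; nearly all actives have a fitted effect of over 55% in size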
# IDH1 R132H conf – confirmation of human mutant IDH1 inhibitors; shares compounds with mIDH1 inhibitor; IDH1 R132H enzyme, NADPH diaphorase/resazurin fluorescence; Potency, µM (doses to about 76.6 µM), for inactives: at the top dose activity change, negative = inhibition, actives largely listed as inhibitors; 750 tested, 83% active; also: potency is read from the fitted curve at half-maximal effect; nearly all actives have a fitted effect of over 50% in size
# * hit, by the source's call; u = inconclusive; x = not tested or not shown; [ ] = dose if it differs, or a comment. Hits are enriched below; roughly 1.7% of the tested compounds scored in any of these assays. Calls follow the shape of the dose curve; as a rule, active = well fitted curve in the direction sought with a large enough effect; inconclusive = small, poorly fitted or top-dose-only effect, or another doubt; inactive = no such curve, though single readings can be large; an effect the other way counts as inactive or inconclusive.
SMILES,Apoferritin bind,GRP78 ERSR act,mIDH1 inhibitor,12-LOX inh,rTrxR1 inhibitor,TrxR1 substrate,Resorufin autofl,IDH1 WT,IDH1 R132H conf
Cc1ccc(-n2ncc3c(Nc4ccccc4)ncnc32)cc1,x,x,x,-25.2%,x,x,x,x,x
CCOC(=O)c1c(CSC(=N)N)n(C)c2cc(Br)c(OC(C)=O)cc12,-8.8%,-10.3%,u,-9.4%,7.9%[11.4 µM],2.5%[11.4 µM],-8.6,2.5%,14.1µM*
CCOc1cccc(N(C(=O)Cc2cccs2)C(C(=O)NC2CCCCC2)c2cccn2C)c1 (centres undefined),-11.6%,-2.0%,u,-8.0%,20.0%,7.6%,-1.6,7.5%,15.8µM*
C#CCOCCOCCOCCNc1nc(N2CCN(C(=O)[C@H]([C@@H](C)CC)n3cc(CCC(=O)O)nn3)CC2)nc(N2CCN(C(=O)[C@H](C)n3cc(CCCN=C(N)N)nn3)CC2)n1,6.9%,-1.3%,-8.3%,-19.4%,10.5%,-2.7%,x,x,x
N#CCN(Cc1ccccc1)Cc1cc(Cl)c2c(c1)OCCCO2,x,x,x,11.5%,x,x,x,x,x
COCCN1C(=O)CO[C@H]2CN(S(C)(=O)=O)C[C@H]21,x,x,x,-0.9%[176 µM],x,x,x,x,x
COCCN=C1Sc2nc3ccc(C)cc3cc2CN1Cc1cccs1,u,2.1%,9.5%,u,-47.8%,-14.4%[57.1 µM],x,x,x
CCCn1cc(S(=O)(=O)c2cc(C)ccc2C)c(=O)c2cc(F)c(N3CCCCCC3)cc21,5.7%,-1.4%,u,-27.9%,11.3%,4.8%,-5.2,-9.3%,15.8µM*
O=C(/C(Cl)=C/Nc1ccccn1)C(F)(F)F,x,x,x,-8.6%,x,x,x,x,x
Cc1cc(NC(=O)CCC(=O)N(c2ccccc2)C(C(=O)NC2CCCC2)c2ccc(F)cc2)no1 (centres undefined),-1.1%,-0.7%,u,-18.3%,4.9%,2.3%[0.457 µM],-6.1,-3.7%,u
CC1(C)CC(=O)C2=C(C1)N(c1cccc(C(F)(F)F)c1)C(N)=C(C#N)C21C(=O)Nc2ccccc21 (centres undefined),x,x,x,5.5%,x,x,x,x,x
CCOc1ccc(N2C(=O)c3[nH]nc(-c4ccccc4)c3C2c2ccc(O)c(OC)c2)cc1 (centres undefined),-14.5%,-6.5%,u,-23.5%,-25.5%[57.1 µM],-10.4%[57.1 µM],-0.3,1.1%,20µM*
Cc1ccc(S(=O)(=O)CCc2nnc(NC(=O)CCl)s2)cc1C,-2.8%,u,u,4.1%,u,4.5%,-0.5,-6.2%,31.6µM*
COc1ccc(-c2cccc(CN3CCCC(C)(NC(C)=O)C3)c2)cc1OC (centres undefined),x,x,x,-9.3%[176 µM],x,x,x,x,x
CN1CC=C2C(C#N)=C(N)C(C#N)(C#N)[C@H](c3cccs3)[C@H]2C1,10.4%,-3.2%,3.2%,x,u,8.8%,x,x,x
CCOC(=O)c1cc(-c2ccncc2)nc2c1c(C)nn2-c1ccccn1,1.4%,4.4%,u,-0.3%,-2.2%[57.1 µM],12.5%[57.1 µM],-2.4,u,22.4µM*
COCCNC(=O)C(c1ccccc1)N(Cc1cccs1)C(=O)Cn1nnc2ccccc21 (centres undefined),-16.8%,-3.6%,11.3%,0.0%,1.0%,-4.0%,x,x,x
